Holding throughout (assay): DAPPL (digital affinity profiling via proximity ligation, sequencing); 10 mM Tris-HCl pH 7.5, 50 mM NaCl, 1 mM DTT, 4% glycerol, room temperature, 30 min; GST-TFs on glutathione beads, 16-mer random dsDNA library, 0.1% formaldehyde crosslink after washing; high values mean tight binding
The target of one experiment is T1, FLI1 (Homo sapiens, UniProt Q01543 1-452).
T1 sequence: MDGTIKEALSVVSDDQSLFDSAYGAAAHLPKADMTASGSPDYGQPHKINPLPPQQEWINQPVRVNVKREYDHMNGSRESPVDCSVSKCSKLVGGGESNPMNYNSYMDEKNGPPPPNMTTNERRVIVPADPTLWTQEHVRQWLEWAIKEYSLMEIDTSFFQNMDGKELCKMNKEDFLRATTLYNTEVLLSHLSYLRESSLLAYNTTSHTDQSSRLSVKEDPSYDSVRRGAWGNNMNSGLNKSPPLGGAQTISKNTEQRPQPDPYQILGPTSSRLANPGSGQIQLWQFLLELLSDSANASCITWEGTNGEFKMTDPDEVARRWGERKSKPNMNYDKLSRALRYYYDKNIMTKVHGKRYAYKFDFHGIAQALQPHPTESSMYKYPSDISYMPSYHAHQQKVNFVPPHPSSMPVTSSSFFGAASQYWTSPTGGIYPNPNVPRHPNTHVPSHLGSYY
The following applies: protein: recombinant; tags: N-terminal GST; dsDNA, one strand shown. The essentials:
(§1)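 Pools of DNA-barcoded human transcription factors, expressed in yeast as GST fusions on glutathione beads and combined with a tag-only sample, were incubated with 200 nmole of a 16-mer random double-stranded DNA library. Incubation took 30 min at room temperature in Tris/NaCl/DTT/glycerol buffer and was followed by washing, 0.1% formaldehyde crosslinking, proximity ligation (BsaI/T4 ligase, 1 h, 37 °C), PCR amplification and sequencing on an Illumina NextSeq500. Binding signal is the ratio of a hexamer's read frequency for a factor to its frequency for the tag-only sample.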

The next experiment addresses T2, ELK1 (Homo sapiens, UniProt P19419 1-428).
T2 sequence: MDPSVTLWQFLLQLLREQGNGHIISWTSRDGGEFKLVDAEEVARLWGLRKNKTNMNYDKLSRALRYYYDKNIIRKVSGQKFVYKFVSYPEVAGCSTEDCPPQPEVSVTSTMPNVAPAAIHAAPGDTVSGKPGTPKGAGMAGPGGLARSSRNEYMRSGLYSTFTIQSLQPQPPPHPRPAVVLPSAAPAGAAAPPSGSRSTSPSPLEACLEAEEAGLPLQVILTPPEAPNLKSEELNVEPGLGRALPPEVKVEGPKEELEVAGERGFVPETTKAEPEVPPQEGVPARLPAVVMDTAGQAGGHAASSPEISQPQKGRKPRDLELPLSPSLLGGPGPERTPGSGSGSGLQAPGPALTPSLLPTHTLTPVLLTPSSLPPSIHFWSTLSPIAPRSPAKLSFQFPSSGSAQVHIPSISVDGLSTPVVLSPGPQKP
The following applies: protein: recombinant; tags: N-terminal GST; dsDNA, one strand shown. Summed up:
as §1

A further experiment concerns the target T3, GABPA (Homo sapiens, UniProt Q06546 1-454).
T3 sequence: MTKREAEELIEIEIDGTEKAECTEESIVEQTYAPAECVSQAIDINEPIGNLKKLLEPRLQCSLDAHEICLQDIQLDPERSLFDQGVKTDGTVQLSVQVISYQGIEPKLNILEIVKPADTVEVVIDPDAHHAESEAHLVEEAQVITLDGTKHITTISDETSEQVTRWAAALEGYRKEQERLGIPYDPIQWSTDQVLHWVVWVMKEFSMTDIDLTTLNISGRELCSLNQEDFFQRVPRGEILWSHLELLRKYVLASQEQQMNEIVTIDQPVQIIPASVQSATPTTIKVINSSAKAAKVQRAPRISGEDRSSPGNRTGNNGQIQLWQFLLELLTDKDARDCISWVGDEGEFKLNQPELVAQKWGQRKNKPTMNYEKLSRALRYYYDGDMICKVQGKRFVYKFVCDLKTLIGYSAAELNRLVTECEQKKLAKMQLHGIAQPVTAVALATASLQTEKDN
The following applies: protein: recombinant; tags: N-terminal GST; dsDNA, one strand shown. Summed up:
as §1

The target of the next experiment is T4, ERG (Homo sapiens, UniProt P11308 1-479).
T4 sequence: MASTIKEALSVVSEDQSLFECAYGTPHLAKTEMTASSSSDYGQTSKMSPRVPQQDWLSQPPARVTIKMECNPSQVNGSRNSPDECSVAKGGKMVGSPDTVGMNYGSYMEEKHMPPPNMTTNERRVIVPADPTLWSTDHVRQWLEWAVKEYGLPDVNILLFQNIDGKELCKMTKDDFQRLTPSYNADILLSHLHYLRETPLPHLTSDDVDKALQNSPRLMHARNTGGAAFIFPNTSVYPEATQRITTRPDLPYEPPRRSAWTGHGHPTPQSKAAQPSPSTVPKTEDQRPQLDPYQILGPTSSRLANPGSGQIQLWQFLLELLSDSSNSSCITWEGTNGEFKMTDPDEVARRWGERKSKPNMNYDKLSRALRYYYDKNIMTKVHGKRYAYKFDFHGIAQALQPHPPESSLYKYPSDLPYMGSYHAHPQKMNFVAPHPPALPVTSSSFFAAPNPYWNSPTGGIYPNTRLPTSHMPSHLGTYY
As to conditions: protein: recombinant; tags: N-terminal GST; dsDNA, one strand shown. Summed up: as §1

In a further experiment the target is ELF1 (Homo sapiens, UniProt P32519 1-619). As to conditions: protein: recombinant; tags: N-terminal GST; dsDNA, one strand shown. Summed up:
as §1

Another experiment has as its target T5, EHF (Homo sapiens, UniProt Q9NZC4 1-300).
T5 sequence: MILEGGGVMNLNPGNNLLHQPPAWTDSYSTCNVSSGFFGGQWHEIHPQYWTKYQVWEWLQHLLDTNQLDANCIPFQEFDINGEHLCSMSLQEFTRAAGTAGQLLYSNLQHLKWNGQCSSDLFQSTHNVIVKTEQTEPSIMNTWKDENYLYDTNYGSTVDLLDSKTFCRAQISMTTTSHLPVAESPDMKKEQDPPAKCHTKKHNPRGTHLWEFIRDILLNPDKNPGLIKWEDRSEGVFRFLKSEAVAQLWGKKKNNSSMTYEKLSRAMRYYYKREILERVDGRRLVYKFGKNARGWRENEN
The following applies: protein: recombinant; tags: N-terminal GST; dsDNA, one strand shown. The essentials: as §1

Another experiment deals with SPI1 (Homo sapiens, UniProt P17947 1-270). As to conditions: protein: recombinant; tags: N-terminal GST; dsDNA, one strand shown. Summed up:
as §1

The target of a further experiment is SPIB (Homo sapiens, UniProt Q01892 1-262). The following applies: protein: recombinant; tags: N-terminal GST; dsDNA, one strand shown. The essentials: as §1
A further experiment concerns the target T6, FEV (Homo sapiens, UniProt Q99581 1-238).
T6 sequence: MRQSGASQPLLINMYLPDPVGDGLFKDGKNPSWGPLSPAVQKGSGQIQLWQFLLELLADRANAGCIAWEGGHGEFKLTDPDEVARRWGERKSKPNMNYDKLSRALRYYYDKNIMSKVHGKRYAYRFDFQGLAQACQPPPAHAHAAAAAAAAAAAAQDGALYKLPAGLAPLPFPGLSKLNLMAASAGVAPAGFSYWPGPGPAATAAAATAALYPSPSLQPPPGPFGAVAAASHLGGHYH
The following applies: protein: recombinant; tags: N-terminal GST; dsDNA, one strand shown. The essentials:
as §1

In the next experiment the target is ETV5 (Homo sapiens, UniProt P41161 1-510). As to conditions: protein: recombinant; tags: N-terminal GST; dsDNA, one strand shown. The essentials:
as §1

Another experiment addresses HSF1 (Homo sapiens, UniProt Q00613 1-529). As to conditions: protein: recombinant; tags: N-terminal GST; chain copies: 3; dsDNA, one strand shown. Summed up: as §1
In another experiment the target is T7, SPIC (Homo sapiens, UniProt Q8N5J4 1-248).
T7 sequence: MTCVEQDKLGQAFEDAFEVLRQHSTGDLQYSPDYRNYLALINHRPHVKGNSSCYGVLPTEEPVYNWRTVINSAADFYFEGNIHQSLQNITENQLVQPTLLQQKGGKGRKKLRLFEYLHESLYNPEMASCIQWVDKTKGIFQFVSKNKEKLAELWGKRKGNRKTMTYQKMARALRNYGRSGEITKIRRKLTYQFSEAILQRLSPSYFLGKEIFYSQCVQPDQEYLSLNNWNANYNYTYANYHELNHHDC
As to conditions: protein: recombinant; tags: N-terminal GST; dsDNA, one strand shown. The essentials: as §1

Another experiment concerns the target ELF4 (Homo sapiens, UniProt Q99607 1-663). As to conditions: protein: recombinant; tags: N-terminal GST; dsDNA, one strand shown. The essentials: as §1
Another experiment concerns the target T8, ELK4 (Homo sapiens, UniProt P28324-2 1-405).
T8 sequence: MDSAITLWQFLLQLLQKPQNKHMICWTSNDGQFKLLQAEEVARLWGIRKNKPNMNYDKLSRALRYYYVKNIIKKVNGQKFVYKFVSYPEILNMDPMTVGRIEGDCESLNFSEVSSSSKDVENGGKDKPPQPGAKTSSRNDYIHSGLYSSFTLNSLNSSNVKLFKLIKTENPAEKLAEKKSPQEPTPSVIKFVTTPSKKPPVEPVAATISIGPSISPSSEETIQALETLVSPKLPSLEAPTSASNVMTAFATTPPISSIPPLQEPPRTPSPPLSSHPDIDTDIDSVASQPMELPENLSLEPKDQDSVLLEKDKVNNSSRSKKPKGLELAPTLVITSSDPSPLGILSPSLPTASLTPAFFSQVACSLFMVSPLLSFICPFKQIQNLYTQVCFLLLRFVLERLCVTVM
As to conditions: protein: recombinant; tags: N-terminal GST; dsDNA, one strand shown. The essentials: as §1

In another experiment the target is T9, ETV2 (Homo sapiens, UniProt O00321 1-342).
T9 sequence: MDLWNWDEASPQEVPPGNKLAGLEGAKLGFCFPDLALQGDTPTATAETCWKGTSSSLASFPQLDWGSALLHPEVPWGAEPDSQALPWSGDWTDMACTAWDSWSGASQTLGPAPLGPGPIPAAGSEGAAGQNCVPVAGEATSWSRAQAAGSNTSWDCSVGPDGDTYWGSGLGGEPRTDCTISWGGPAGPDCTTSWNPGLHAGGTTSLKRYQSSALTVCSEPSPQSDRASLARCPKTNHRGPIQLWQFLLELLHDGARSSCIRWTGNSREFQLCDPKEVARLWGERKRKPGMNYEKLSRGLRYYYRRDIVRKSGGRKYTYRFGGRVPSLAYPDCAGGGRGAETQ
The following applies: protein: recombinant; tags: N-terminal GST; dsDNA, one strand shown. Summed up: as §1

A further experiment has as its target T10, ELF3 (Homo sapiens, UniProt P78545 1-371).
T10 sequence: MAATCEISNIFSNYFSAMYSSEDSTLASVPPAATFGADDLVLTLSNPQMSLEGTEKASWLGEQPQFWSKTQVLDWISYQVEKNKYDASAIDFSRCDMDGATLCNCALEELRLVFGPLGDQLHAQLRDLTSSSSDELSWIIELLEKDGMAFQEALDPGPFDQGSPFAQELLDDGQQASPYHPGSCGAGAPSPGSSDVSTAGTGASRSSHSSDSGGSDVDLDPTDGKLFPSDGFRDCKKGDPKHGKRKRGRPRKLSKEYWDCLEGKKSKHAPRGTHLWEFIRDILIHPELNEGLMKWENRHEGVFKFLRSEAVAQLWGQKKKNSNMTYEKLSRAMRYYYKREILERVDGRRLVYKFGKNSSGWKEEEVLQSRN
The following applies: protein: recombinant; tags: N-terminal GST; dsDNA, one strand shown. The essentials:
as §1

In the next experiment the target is CRX (Homo sapiens, UniProt O43186 1-299). The following applies: protein: recombinant; tags: N-terminal GST; dsDNA, one strand shown. Summed up:
as §1

The target in another experiment is ETV1 (Homo sapiens, UniProt P50549 1-477). As to conditions: protein: recombinant; tags: N-terminal GST; dsDNA, one strand shown. The essentials:
as §1

Chain of ELF4 (Q99607 whole entry): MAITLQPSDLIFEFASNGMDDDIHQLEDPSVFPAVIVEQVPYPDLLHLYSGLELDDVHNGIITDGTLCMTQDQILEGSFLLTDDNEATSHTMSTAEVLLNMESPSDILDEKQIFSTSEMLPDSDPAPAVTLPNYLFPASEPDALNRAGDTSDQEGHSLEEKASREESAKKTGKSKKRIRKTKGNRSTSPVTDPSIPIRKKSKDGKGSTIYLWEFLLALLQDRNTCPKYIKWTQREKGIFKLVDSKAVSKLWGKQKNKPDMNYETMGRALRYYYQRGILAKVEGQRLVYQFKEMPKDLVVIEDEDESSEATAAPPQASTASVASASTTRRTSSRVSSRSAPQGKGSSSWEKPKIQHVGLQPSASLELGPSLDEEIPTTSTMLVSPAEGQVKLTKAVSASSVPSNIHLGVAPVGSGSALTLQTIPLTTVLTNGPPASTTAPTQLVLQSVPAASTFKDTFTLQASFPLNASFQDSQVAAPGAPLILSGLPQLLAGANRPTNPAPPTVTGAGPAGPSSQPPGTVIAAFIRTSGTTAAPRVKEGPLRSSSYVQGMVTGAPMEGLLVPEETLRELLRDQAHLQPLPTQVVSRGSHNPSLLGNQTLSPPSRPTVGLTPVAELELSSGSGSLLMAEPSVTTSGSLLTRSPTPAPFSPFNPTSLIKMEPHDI
Chain of ELF1 (P32519 whole entry): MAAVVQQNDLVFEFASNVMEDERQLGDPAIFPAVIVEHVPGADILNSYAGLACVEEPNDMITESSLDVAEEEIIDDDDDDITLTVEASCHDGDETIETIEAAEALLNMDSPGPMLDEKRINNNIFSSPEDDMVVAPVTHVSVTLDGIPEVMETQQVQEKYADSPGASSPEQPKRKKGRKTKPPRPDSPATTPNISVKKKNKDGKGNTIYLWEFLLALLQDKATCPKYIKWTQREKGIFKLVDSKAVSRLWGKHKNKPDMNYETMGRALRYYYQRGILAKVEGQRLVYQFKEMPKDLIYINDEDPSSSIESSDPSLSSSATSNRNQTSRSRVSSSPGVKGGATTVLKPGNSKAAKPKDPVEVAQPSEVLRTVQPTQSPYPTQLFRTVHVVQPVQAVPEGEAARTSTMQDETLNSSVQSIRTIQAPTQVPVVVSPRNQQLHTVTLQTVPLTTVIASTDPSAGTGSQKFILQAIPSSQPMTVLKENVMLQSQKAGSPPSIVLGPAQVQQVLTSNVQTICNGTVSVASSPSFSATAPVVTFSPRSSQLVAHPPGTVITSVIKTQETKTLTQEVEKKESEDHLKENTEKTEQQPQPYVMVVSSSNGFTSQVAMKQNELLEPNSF
Chain of CRX (O43186 whole entry): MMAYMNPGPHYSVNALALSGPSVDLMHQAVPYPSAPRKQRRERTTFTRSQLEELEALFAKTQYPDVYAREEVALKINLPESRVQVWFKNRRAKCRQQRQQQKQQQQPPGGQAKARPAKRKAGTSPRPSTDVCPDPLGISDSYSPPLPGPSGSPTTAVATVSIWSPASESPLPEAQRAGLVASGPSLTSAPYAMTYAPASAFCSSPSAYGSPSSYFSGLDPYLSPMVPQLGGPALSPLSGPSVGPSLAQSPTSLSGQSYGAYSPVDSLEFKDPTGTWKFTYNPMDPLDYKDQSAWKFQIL
Chain of ETV1 (P50549 whole entry): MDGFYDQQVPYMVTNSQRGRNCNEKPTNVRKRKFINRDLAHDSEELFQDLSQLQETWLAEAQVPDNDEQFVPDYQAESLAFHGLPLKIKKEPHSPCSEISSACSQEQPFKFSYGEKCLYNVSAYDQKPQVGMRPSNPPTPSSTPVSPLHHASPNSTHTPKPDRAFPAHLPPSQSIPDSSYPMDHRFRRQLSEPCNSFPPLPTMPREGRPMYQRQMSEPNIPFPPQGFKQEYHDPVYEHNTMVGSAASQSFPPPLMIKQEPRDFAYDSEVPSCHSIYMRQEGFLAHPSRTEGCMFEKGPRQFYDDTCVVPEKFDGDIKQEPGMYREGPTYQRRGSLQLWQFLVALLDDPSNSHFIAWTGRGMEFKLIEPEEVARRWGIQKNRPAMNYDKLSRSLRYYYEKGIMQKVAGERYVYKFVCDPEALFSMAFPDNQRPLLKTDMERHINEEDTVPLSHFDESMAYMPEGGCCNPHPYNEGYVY
Chain of HSF1 (Q00613 whole entry): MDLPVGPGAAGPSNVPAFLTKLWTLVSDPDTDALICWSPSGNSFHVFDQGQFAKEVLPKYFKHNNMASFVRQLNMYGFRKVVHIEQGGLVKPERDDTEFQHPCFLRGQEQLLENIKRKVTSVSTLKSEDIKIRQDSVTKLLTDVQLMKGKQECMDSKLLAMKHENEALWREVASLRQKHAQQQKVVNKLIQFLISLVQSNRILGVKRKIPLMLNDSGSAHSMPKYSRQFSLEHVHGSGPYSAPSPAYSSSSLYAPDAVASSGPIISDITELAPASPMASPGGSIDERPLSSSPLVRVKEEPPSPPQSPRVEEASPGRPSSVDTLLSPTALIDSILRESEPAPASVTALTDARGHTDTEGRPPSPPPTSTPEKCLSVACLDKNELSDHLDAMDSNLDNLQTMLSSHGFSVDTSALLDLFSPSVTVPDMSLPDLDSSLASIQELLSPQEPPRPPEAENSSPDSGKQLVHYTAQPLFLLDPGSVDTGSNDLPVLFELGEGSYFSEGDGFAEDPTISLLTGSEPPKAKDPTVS
Chain of SPIB (Q01892 whole entry): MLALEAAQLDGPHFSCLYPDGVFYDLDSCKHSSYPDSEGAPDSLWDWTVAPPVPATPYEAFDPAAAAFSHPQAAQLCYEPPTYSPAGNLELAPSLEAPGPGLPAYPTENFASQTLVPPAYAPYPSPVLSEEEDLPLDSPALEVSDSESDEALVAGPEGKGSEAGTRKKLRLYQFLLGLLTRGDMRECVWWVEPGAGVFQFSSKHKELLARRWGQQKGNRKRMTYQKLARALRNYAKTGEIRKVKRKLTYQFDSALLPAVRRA
Chain of ETV5 (P41161 whole entry): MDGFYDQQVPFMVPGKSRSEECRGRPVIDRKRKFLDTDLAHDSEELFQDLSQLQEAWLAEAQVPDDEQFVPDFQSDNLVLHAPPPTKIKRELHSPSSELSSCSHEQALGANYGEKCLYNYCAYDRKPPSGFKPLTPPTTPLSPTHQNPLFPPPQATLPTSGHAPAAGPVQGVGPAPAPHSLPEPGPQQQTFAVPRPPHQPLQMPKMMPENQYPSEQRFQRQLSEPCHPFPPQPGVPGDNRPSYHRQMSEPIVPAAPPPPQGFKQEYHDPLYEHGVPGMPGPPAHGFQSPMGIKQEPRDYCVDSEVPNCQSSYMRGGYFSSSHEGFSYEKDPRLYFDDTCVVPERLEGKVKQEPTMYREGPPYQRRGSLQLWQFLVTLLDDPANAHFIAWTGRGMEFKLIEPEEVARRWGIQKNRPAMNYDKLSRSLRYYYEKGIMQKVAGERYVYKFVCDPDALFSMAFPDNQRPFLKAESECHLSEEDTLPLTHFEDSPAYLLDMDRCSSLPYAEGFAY

As for TAGCTG, the binding signal in the experiment with FLI1 was 1.29 fold enrichment (6-mer frequency, TF over GST control); with ELK1 it was 1.19 fold enrichment (6-mer frequency, TF over GST control); with GABPA, 1.21 fold enrichment (6-mer frequency, TF over GST control); with ERG, 1.11 fold enrichment (6-mer frequency, TF over GST control); in the experiment with ELF1 it was 1.24 fold enrichment (6-mer frequency, TF over GST control); with EHF, 1.31 fold enrichment (6-mer frequency, TF over GST control). The binding signal in the experiment with SPI1 was 1.22 fold enrichment (6-mer frequency, TF over GST control); with SPIB it was 1.3 fold enrichment (6-mer frequency, TF over GST control); in the experiment with FEV it was 1.16 fold enrichment (6-mer frequency, TF over GST control); with ETV5, 1.06 fold enrichment (6-mer frequency, TF over GST control); in the experiment with HSF1, 1.23 fold enrichment (6-mer frequency, TF over GST control); in the experiment with SPIC it was 1.09 fold enrichment (6-mer frequency, TF over GST control). Moreover, the binding signal is 1.2 fold enrichment (6-mer frequency, TF over GST control) with ELF4; 1.23 fold enrichment (6-mer frequency, TF over GST control) in the experiment with ELK4; 1.15 fold enrichment (6-mer frequency, TF over GST control) in the experiment with ETV2; 1.17 fold enrichment (6-mer frequency, TF over GST control) with ELF3; 1.38 fold enrichment (6-mer frequency, TF over GST control) with CRX; 1.12 fold enrichment (6-mer frequency, TF over GST control) in the experiment with ETV1.

Values taken from PMC7862700, “An all-to-all approach to the identification of sequence-specific readers for epigenetic DNA modifications on cytosine”.
